Screening data from PubChem.
RGS8-Gao – modulates binding of RGS8 to human Galphao | P09471 | response (percent of control binding), % at 10 µM | 220,000 tested, 0.34% active | multiplexed bead flow cytometry; actives lie on both sides; in the data active = response below about 60% or above about 140%; inactive = in between;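 note: Galphao activated as the GDP aluminium fluoride complex binding bead-coupled RGS8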
Target sequence (P09471 whole entry, looked up): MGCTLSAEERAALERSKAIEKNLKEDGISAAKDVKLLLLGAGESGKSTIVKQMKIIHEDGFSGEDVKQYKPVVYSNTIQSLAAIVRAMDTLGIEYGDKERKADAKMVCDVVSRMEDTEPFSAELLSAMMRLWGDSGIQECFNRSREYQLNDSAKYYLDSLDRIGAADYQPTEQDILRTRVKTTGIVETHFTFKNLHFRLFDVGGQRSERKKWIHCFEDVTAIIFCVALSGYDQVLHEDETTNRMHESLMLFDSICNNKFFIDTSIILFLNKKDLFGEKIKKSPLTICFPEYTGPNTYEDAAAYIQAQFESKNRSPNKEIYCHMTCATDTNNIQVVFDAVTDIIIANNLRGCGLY
RGS4-Gao reg – modulates binding of RGS4 to human Galphao; 220,000 tested, 0.33% active; binding response (% of control), % at 10 µM; P09471; Multiplexed bead flow cytometry; actives lie on both sides; in the data active = binding response below about 49% or above about 150%; inactive = in between;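 note: fluorescent Galphao activated with aluminum fluoride binding bead-coupled RGS4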
RGS7-Gao – modulates binding of RGS7 to human Galphao. P09471. Multiplexed bead flow cytometry; actives lie on both sides. binding response (% of control), % at 10 µM. 220,000 tested, 0.35% active. AID 1439; in the data active = binding response below about 49% or above about 150%; inconclusive = no clear call, values can overlap the other calls; inactive = in between;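 note: fluorescent Galphao held in activated GDP-AlF4 state binding bead-coupled RGS7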
RGS16-Gao – regulators of human RGS16-Galphao interaction; binding response (% of control), % at 10 µM; AID 1441; 220,000 tested, 0.38% active; bead-based flow cytometry RGS16-Galphao binding, fluorescence; actives lie on both sides; O15492+P09471;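 note: Galphao activated by GDP with aluminum fluoride before binding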
GSH fluor – compound fluoresces at 488/530 nm on GSH beads | GSH beads flow cytometry, compound fluorescence 488/530 nm; hits give high values | fluorescence (KMESF) at 10 µM | 190,000 tested, 0.25% active | AID 1776; in the data active = fluorescence above about 89;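 note: glutathione beads carrying GST-tagged Bcl family fusion proteins plus one bare bead set; values are compound well signal with DMSO vehicle wells as background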
Avidin bead fluor – compound fluoresces at 488/530 nm on avidin beads | compound fluorescence 488/530 nm, flow cytometry; hits give high values | 220,000 tested, 0.38% active | fluorescence (KMESF) at 10 µM; in the data active = fluorescence above about 47
RGS-Gao – RGS4-Galphao interaction regulator (human); shares compounds with RGS16-Gao; multiplexed bead flow cytometry, RGS–Galpha-o binding; RGS4–Galpha-o binding response, % at 10 µM; 1,600 tested, 99% active;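 note: fluorescently labeled Galpha-o bound to GDP with aluminium fluoride binding biotinylated RGS beads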
Target sequence (P09471 whole entry, looked up): as above
Target sequence (P49798 whole entry, looked up): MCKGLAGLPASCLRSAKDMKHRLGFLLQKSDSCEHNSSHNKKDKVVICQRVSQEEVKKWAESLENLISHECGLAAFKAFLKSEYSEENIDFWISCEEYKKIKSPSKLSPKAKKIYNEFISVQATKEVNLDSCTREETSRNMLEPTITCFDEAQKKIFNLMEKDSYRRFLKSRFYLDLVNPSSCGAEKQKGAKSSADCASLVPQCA
Biotin-avidin – interferes with biotinylated probe binding to avidin beads | streptavidin beads, fluorescein-biotin binding, flow cytometry | AID 1783 | inhibition, % at 10 µM | shares compounds with RGS16-Gao | 1,700 tested, under 10 active;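 active = inhibition above 50%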;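 note: median green fluorescence of gated singlet beads compared with DMSO control wells; 0% = DMSO wells and 100% = complete loss of bead fluorescence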
RGS8-Gao confirm – confirmation of regulators of human RGS8-Galphao interaction | binding response (% of control), % at 10 µM | bead-based flow cytometry RGS8-Galphao binding, fluorescence; actives lie on both sides | shares compounds with RGS16-Gao | 1,700 tested, 3% active; in the data active = binding response below about 72% or above about 130%; inactive = in between;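 note: Galphao activated as GDP AlF4 complex before binding bead RGS8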
RGS7-Gao single – RGS7-Galphao interaction regulation, single point confirmation; response (percent of control binding), % at 10 µM; 1,700 tested, 7.8% active; AID 1837; shares compounds with RGS16-Gao; bead-based flow cytometry RGS7-Galphao binding; actives lie on both sides; in the data active = response below about 75% or above about 130%; inactive = in between;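 note: fluorescent Galphao activated with GDP and aluminum fluoride binding bead-coupled RGS7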
RGS16-Gao conf – confirmation of regulators of human RGS16-Galphao interaction. bead-based flow cytometry, RGS16-Galphao binding; actives lie on both sides. response (% of control binding), % at 10 µM. AID 1838. 1,700 tested, 4% active. shares compounds with RGS16-Gao; in the data active = response below about 74% or above about 130%; inactive = in between;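 note: Galphao activated as the GDP aluminium fluoride complex binding bead-coupled RGS16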
RGS4-Gao single – RGS4-Galphao interaction regulation, single point confirmation | shares compounds with RGS16-Gao | RGS4-Galphao binding, multiplexed bead flow cytometry; actives lie on both sides | binding response (% of control), % at 10 µM | 1,700 tested, 4% active; in the data active = binding response below about 74% or above about 130%; inactive = in between
RGS19-Gao conf – confirmation of regulators of human RGS19-Galphao interaction | shares compounds with RGS16-Gao | bead-based flow cytometry RGS19-Galphao binding; actives lie on both sides | response (percent of control binding), % at 10 µM | 1,700 tested, 5% active | AID 1841; in the data active = response below about 50% or above about 160%; inactive = in between;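 note: 100% = no compound control and 0% = blank background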
An asterisk follows results filed as active; i = inactive; ? = inconclusive; nt = not tested or not shown; [ ] = remark or other dose. This is a sample that favours compounds with a hit; in the whole collection about 1.2% have one here. Unless noted, the rule behind the calls is not given here.

SMILES	RGS8-Gao	RGS4-Gao reg	RGS7-Gao	RGS16-Gao	GSH fluor	Avidin bead fluor	Biotin-avidin	RGS8-Gao confirm	RGS7-Gao single	RGS16-Gao conf	RGS4-Gao single	RGS19-Gao conf	others
Cc1ccc(NC(=O)Nc2cnccn2)cc1Cl	104	102	105	100	12	17	nt	nt	nt	nt	nt	nt
Cc1n[nH]c(=S)n1/N=C/c1ccccc1OCc1ccc(Cl)cc1Cl	69	92	88	15*	5	5	2	96	105	97	98	98	RGS-Gao=92*
CC1CCc2nc(NC(=O)CCSc3ccccc3)sc2C1 (centres undefined)	70	79	79	20*	20	5	2	102	102	102	102	108	RGS-Gao=79*
Cc1ccccc1/C=C/c1nc2ccccc2c(=O)[nH]1	42*	7.3*	?	14*	nt	0	-2	102	100	102	102	108
Cc1cc(NC(=O)CN(C)S(=O)(=O)c2cccc(Cl)c2)no1	97	89	?	91	29	10	nt	nt	nt	nt	nt	nt
COc1ccc(NC(=O)Cn2nnc(-c3ccccc3NC(=O)c3ccco3)n2)cc1	103	106	105	103	14	35	nt	nt	nt	nt	nt	nt
COc1cc(/C=N/NC(=O)c2ccc(-n3cccc3)cc2)ccc1O	14*	16*	16*	-86	11	-1	-1	97	100	96	97	86
CCOc1cc(-c2nc(C)c(C(C)=O)n2O)ccc1OCC(=O)Nc1ccc(F)cc1	103	110	158*[activator]	114	10	64*	-1	93	90	92	101	77	RGS-Gao=110*
Cc1cnc(-c2nnc(N(C)C(=O)C3CCCO3)s2)cn1 (centres undefined)	69	56	57	-47*	11	3	2	98	96	95	97	101	RGS-Gao=56*
COc1ccccc1NC(=O)Cn1nnc(-c2ccccc2NC(=O)c2ccco2)n1	nt	nt	nt	nt	10	nt	-1	103	103	103	105	101
O=C(/C(C=Nc1cccc(C(F)(F)F)c1)=C(/O)c1ccco1)C(F)(F)F	64	87	81	2.5*	6	6	2	105	112	111	109	108	RGS-Gao=87*
Cc1ccc(NC(=O)CO/N=C(\N)c2nonc2N)cc1C	80	92	92	25*	9	9	-5	103	106	105	103	87	RGS-Gao=92*
Cc1nc(NCCN2CCOCC2)c2nnn(Cc3ccccc3Cl)c2n1	103	101	100	93	46	8	nt	nt	nt	nt	nt	nt
O=C(Nc1cccc(O)c1)c1noc2c1CCCCC2	nt	nt	nt	nt	32	nt	1	107	106	110	103	103
Cc1ccc(N2C(N)=C(C#N)C(c3cccs3)C3=C2CC(C)(C)CC3=O)cc1 (centres undefined)	117	197*[activator]	121	197*[activator]	5	36	0	106	108	107	104	105
CCCNC(=O)c1nnsc1Sc1ccc(Cl)cc1	104	105	106	111	10	24	nt	nt	nt	nt	nt	nt
CSc1nc2ccc(S(=O)(=O)N3CCOCC3)cc2s1	102	103	101	99	30	11	nt	nt	nt	nt	nt	nt
O=C(COC(=O)c1ccc(CNS(=O)(=O)c2ccc(F)c(Cl)c2)cc1)NCC1CCCCC1	100	103	99	100	17	18	nt	nt	nt	nt	nt	nt
CCCc1nc2c(o1)CC(CC(C)SCC)CC2=O (centres undefined)	7.4*	-7.5*	-1.3*	-7.1*	44	-4	1	99	99	97	97	107
CCC(=O)Nc1cc(-c2nn(CC(=O)N3CCCCC3)c(=O)c3ccccc23)ccc1N1CCOCC1	100	117	155*[activator]	108	34	143*	-2	104	100	103	101	112	RGS-Gao=117*
CC(C)(C)NC(=O)CSc1nc(N)c(-c2ccccc2)c(=O)[nH]1	105	103	99	109	14	15	nt	nt	nt	nt	nt	nt
CC(C)c1ccc2oc3nc(N)c(C(=O)O)cc3c(=O)c2c1	96	97	98	97	67	8	nt	nt	nt	nt	nt	nt
NC(=O)NC(=O)COC(=O)c1ccccc1OCc1ccc(F)cc1	55*	40*	?	40	nt	1	-8	114	117	112	114	113
CN(C)c1ccc(N=Nc2ccccc2C(=O)OCC(=O)N(C)c2ccccc2)cc1	101	101	102	103	12	12	nt	nt	nt	nt	nt	nt
O=C(Nc1ccc2c(c1)OCO2)N1CCN(c2cccc(C(F)(F)F)c2)CC1	72	47*	68	-243	32	0	-1	98	96	97	98	105
SMILES	RGS8-Gao	RGS4-Gao reg	RGS7-Gao	RGS16-Gao	GSH fluor	Avidin bead fluor	Biotin-avidin	RGS8-Gao confirm	RGS7-Gao single	RGS16-Gao conf	RGS4-Gao single	RGS19-Gao conf	others
COc1ccc(-n2nc(C(=O)NCC(=O)N3CCN(c4ccccn4)CC3)c3ccccc3c2=O)cc1Cl	104	100	102	100	12	7	nt	nt	nt	nt	nt	nt
COc1cc2c(cc1OC)C(C1C(=O)CC(C)(C)CC1=O)N(C(=O)CCl)CC2 (centres undefined)	74	90	92	17*	7	7	0	99	99	101	100	103	RGS-Gao=90*
Cc1ccc(-c2cc(C(=O)N3CCCc4ccccc43)c3ccccc3n2)cc1	101	101	101	101	17	11	nt	nt	nt	nt	nt	nt
Cc1onc(-c2ccccc2)c1C(=O)N/N=C/C=C/c1ccccc1	101	101	?	104	nt	6	nt	nt	nt	nt	nt	nt
Cc1cc(C)c(O)c(N)c1	100	103	106	101	10	10	nt	nt	nt	nt	nt	nt
O=C(NCCCN1CCN(c2ccc(F)cc2)CC1)c1cccc(N2CCCC2=O)c1	98	92	89	89	16	23	nt	nt	nt	nt	nt	nt
COc1ccc(C(=O)OCc2cc3cccc(C)c3[nH]c2=O)cc1	97	93	90	99	19	6	nt	nt	nt	nt	nt	nt
COc1ccc(S(=O)(=O)N2CCN(C(=O)COc3ccc4c(C)cc(=O)oc4c3)CC2)cc1	103	105	101	100	11	10	nt	nt	nt	nt	nt	nt
CS(=O)(=O)c1ccc2nc(NC(=O)c3ccc(S(=O)(=O)NCC4CCCO4)cc3)sc2c1 (centres undefined)	99	103	102	101	64	10	nt	nt	nt	nt	nt	nt
